# Experimental data: the supplement of paper PMC4022240
# ± gives the standard deviation.
# T1: HaloTag-ATRX ADD domain (163-292)
# T1 chain: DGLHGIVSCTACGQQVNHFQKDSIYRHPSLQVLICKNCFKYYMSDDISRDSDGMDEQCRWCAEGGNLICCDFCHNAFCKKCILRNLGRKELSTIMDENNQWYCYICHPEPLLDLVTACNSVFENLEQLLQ
# Experiments:
# Assay in all cases: peptide microarray binding signal (635 nm), min-max normalized on array (fraction of array maximum); higher = stronger binding
# Settings in all cases: peptide region: H4 16-28
# [1] = biological target: T1, HaloTag-ATRX ADD domain (163-292)
# Method in brief: (§1)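 Histone 13-mer peptide–cellulose conjugates were printed in triplicate on nitrocellulose with a Cy3 tracer, then blocked overnight at 4°C. Arrays were probed for 1 h at 4°C with biotin-labelled HaloTag reader fusions (10 nM to 1 μM) plus streptavidin-Alexa Fluor 647, or with rabbit histone antibodies (1:10,000 to 1:2,000) plus anti-rabbit Alexa 647. An Axon GenePix 4000B scanned 635 nm for signal and 532 nm for misprints. Binding signal is the triplicate-spot mean intensity, min-max scaled per library.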
# [2] = biological target: HaloTag-ING2 PHD (mouse Ing2 200-280)
# Method in brief: as §1
# [3] = biological target: anti-H3K4me3 antibody ab8580
# Method in brief: as §1
# [4] = biological target: anti-H3K9me3 antibody ab8898
# Method in brief: as §1
# [5] = peptide modifications: H4R19me1 H4K20me2, binder concentration: 1:2,000 dilution
# [6] = peptide modifications: H4R19me1 H4K20me2, binder concentration: 1:10,000 dilution
# [7] = peptide modifications: H4R19me2a H4K20ac, binder concentration: 1:2,000 dilution
# [8] = peptide modifications: H4R19me2a H4K20ac, binder concentration: 1:10,000 dilution
# [9] = peptide modifications: H4R19me2a, binder concentration: 1:2,000 dilution
# [10] = peptide modifications: H4R19me1 H4K20me3, binder concentration: 1:2,000 dilution
# [11] = peptide modifications: H4R19me1 H4K20me3, binder concentration: 1:10,000 dilution
# [12] = peptide modifications: H4R19me2a H4K20me3, binder concentration: 1:2,000 dilution
# [13] = peptide modifications: H4R19me2a H4K20me3, binder concentration: 1:10,000 dilution
# [14] = peptide modifications: H4R19me2s H4K20me1, binder concentration: 1:2,000 dilution
# [15] = peptide modifications: H4R19me2s H4K20me1, binder concentration: 1:10,000 dilution
# [16] = peptide modifications: H4R19me2a H4K20me2, binder concentration: 1:2,000 dilution
# [17] = peptide modifications: H4R19me2a H4K20me2, binder concentration: 1:10,000 dilution
# [18] = peptide modifications: H4R19me1 H4K20ac, binder concentration: 1:2,000 dilution
# [19] = peptide modifications: H4R19me1 H4K20ac, binder concentration: 1:10,000 dilution
# [20] = peptide modifications: H4R19me1 H4K20me1, binder concentration: 1:2,000 dilution
# [21] = peptide modifications: H4R19me1 H4K20me1, binder concentration: 1:10,000 dilution
# [22] = peptide modifications: H4R19me2a H4K20me1, binder concentration: 1:2,000 dilution
# [23] = peptide modifications: H4R19me2a H4K20me1, binder concentration: 1:10,000 dilution
binder,measurement,setting,value
KRHRKVLRDNIQG [H4 16-28 K R H Rme Kme2 V L R D N I Q G],peptide microarray binding signal,"[1]; peptide modifications: H4R19me1 H4K20me2, binder concentration: 50 nM",0.00404 ± 8.4e-05
same,peptide microarray binding signal,"[1]; peptide modifications: H4R19me1 H4K20me2, binder concentration: 500 nM",0.00943 ± 0.001
same,peptide microarray binding signal,"[2]; peptide modifications: H4R19me1 H4K20me2, binder concentration: 10 nM",0.00847 ± 0.00051
same,peptide microarray binding signal,"[2]; peptide modifications: H4R19me1 H4K20me2, binder concentration: 100 nM",0.0223 ± 0.0015
same,peptide microarray binding signal,[3]; [5],0.00219 ± 0.0001
same,peptide microarray binding signal,[3]; [6],0.002 ± 4.9e-05
same,peptide microarray binding signal,[4]; [5],0.00116 ± 9e-05
same,peptide microarray binding signal,[4]; [6],0.00254 ± 0.00041
KRHRKVLRDNIQG [H4 16-28 K R H Rme2a Kac V L R D N I Q G],peptide microarray binding signal,"[1]; peptide modifications: H4R19me2a H4K20ac, binder concentration: 50 nM",0.003699 ± 3e-05
same,peptide microarray binding signal,"[1]; peptide modifications: H4R19me2a H4K20ac, binder concentration: 500 nM",0.006
same,peptide microarray binding signal,"[2]; peptide modifications: H4R19me2a H4K20ac, binder concentration: 10 nM",0.00871 ± 0.00039
same,peptide microarray binding signal,"[2]; peptide modifications: H4R19me2a H4K20ac, binder concentration: 100 nM",0.0218 ± 0.0012
same,peptide microarray binding signal,[3]; [7],0.000774 ± 2.5e-05
same,peptide microarray binding signal,[3]; [8],0.00171 ± 3.3e-05
same,peptide microarray binding signal,[4]; [7],0.0004379 ± 4.2e-06
same,peptide microarray binding signal,[4]; [8],0.001211 ± 1.2e-05
KRHRKVLRDNIQG [H4 16-28 K R H Rme2a K V L R D N I Q G],peptide microarray binding signal,"[1]; peptide modifications: H4R19me2a, binder concentration: 500 nM",4.76e-05 ± 5.2e-07
same,peptide microarray binding signal,"[2]; peptide modifications: H4R19me2a, binder concentration: 100 nM",0.000213 ± 2.5e-06
same,peptide microarray binding signal,[3]; [9],5.66e-05
same,peptide microarray binding signal,[4]; [9],1.51e-05 ± 1.7e-07
KRHRKVLRDNIQG [H4 16-28 K R H Rme Kme3 V L R D N I Q G],peptide microarray binding signal,"[1]; peptide modifications: H4R19me1 H4K20me3, binder concentration: 50 nM",0.0047 ± 0.00026
same,peptide microarray binding signal,"[1]; peptide modifications: H4R19me1 H4K20me3, binder concentration: 500 nM",0.00638 ± 0.00038
same,peptide microarray binding signal,"[2]; peptide modifications: H4R19me1 H4K20me3, binder concentration: 10 nM",0.0104 ± 0.00011
same,peptide microarray binding signal,"[2]; peptide modifications: H4R19me1 H4K20me3, binder concentration: 100 nM",0.0129 ± 0.00048
same,peptide microarray binding signal,[3]; [10],0.00636 ± 0.00079
same,peptide microarray binding signal,[3]; [11],0.00867 ± 0.00021
same,peptide microarray binding signal,[4]; [10],0.0157 ± 0.0041
same,peptide microarray binding signal,[4]; [11],0.00871 ± 0.00013
KRHRKVLRDNIQG [H4 16-28 K R H Rme2a Kme3 V L R D N I Q G],peptide microarray binding signal,"[1]; peptide modifications: H4R19me2a H4K20me3, binder concentration: 50 nM",0.0152 ± 0.00067
same,peptide microarray binding signal,"[1]; peptide modifications: H4R19me2a H4K20me3, binder concentration: 500 nM",0.0166 ± 0.00049
same,peptide microarray binding signal,"[2]; peptide modifications: H4R19me2a H4K20me3, binder concentration: 10 nM",0.0209 ± 0.00068
same,peptide microarray binding signal,"[2]; peptide modifications: H4R19me2a H4K20me3, binder concentration: 100 nM",0.0392 ± 0.009
same,peptide microarray binding signal,[3]; [12],0.0145 ± 0.0019
same,peptide microarray binding signal,[3]; [13],0.00981 ± 0.00045
same,peptide microarray binding signal,[4]; [12],0.0143 ± 0.0024
same,peptide microarray binding signal,[4]; [13],0.0104 ± 0.00022
KRHRKVLRDNIQG [H4 16-28 K R H Rme2s Kme V L R D N I Q G],peptide microarray binding signal,"[1]; peptide modifications: H4R19me2s H4K20me1, binder concentration: 50 nM",0.00379 ± 5.5e-05
same,peptide microarray binding signal,"[1]; peptide modifications: H4R19me2s H4K20me1, binder concentration: 500 nM",0.00586 ± 0.00025
same,peptide microarray binding signal,"[2]; peptide modifications: H4R19me2s H4K20me1, binder concentration: 10 nM",0.0101 ± 0.00023
same,peptide microarray binding signal,"[2]; peptide modifications: H4R19me2s H4K20me1, binder concentration: 100 nM",0.0192 ± 0.00073
same,peptide microarray binding signal,[3]; [14],0.0013 ± 1.8e-05
same,peptide microarray binding signal,[3]; [15],0.002568 ± 2.3e-05
same,peptide microarray binding signal,[4]; [14],0.000831 ± 4.3e-05
same,peptide microarray binding signal,[4]; [15],0.001614 ± 1.6e-05
KRHRKVLRDNIQG [H4 16-28 K R H Rme2a Kme2 V L R D N I Q G],peptide microarray binding signal,"[1]; peptide modifications: H4R19me2a H4K20me2, binder concentration: 50 nM",0.0248 ± 0.0013
same,peptide microarray binding signal,"[1]; peptide modifications: H4R19me2a H4K20me2, binder concentration: 500 nM",0.0149 ± 0.00068
same,peptide microarray binding signal,"[2]; peptide modifications: H4R19me2a H4K20me2, binder concentration: 10 nM",0.0209 ± 0.0011
same,peptide microarray binding signal,"[2]; peptide modifications: H4R19me2a H4K20me2, binder concentration: 100 nM",0.0188 ± 0.00076
same,peptide microarray binding signal,[3]; [16],0.00119 ± 1.7e-05
same,peptide microarray binding signal,[3]; [17],0.00348 ± 4.9e-05
same,peptide microarray binding signal,[4]; [16],0.00113 ± 8.4e-05
same,peptide microarray binding signal,[4]; [17],0.00427 ± 0.00011
KRHRKVLRDNIQG [H4 16-28 K R H Rme Kac V L R D N I Q G],peptide microarray binding signal,"[1]; peptide modifications: H4R19me1 H4K20ac, binder concentration: 50 nM",0.00448 ± 0.00018
same,peptide microarray binding signal,"[1]; peptide modifications: H4R19me1 H4K20ac, binder concentration: 500 nM",0.00967 ± 0.0016
same,peptide microarray binding signal,"[2]; peptide modifications: H4R19me1 H4K20ac, binder concentration: 10 nM",0.00627 ± 0.00047
same,peptide microarray binding signal,"[2]; peptide modifications: H4R19me1 H4K20ac, binder concentration: 100 nM",0.00609 ± 0.00066
same,peptide microarray binding signal,[3]; [18],0.00468 ± 0.0037
same,peptide microarray binding signal,[3]; [19],0.00137 ± 1.3e-05
same,peptide microarray binding signal,[4]; [18],0.000287 ± 2.9e-06
same,peptide microarray binding signal,[4]; [19],0.001557 ± 1.5e-05
KRHRKVLRDNIQG [H4 16-28 K R H Rme Kme V L R D N I Q G],peptide microarray binding signal,"[1]; peptide modifications: H4R19me1 H4K20me1, binder concentration: 50 nM",0.00552 ± 0.00017
same,peptide microarray binding signal,"[1]; peptide modifications: H4R19me1 H4K20me1, binder concentration: 500 nM",0.01 ± 0.00041
same,peptide microarray binding signal,"[2]; peptide modifications: H4R19me1 H4K20me1, binder concentration: 10 nM",0.00961 ± 0.00044
same,peptide microarray binding signal,"[2]; peptide modifications: H4R19me1 H4K20me1, binder concentration: 100 nM",0.0145 ± 0.0033
same,peptide microarray binding signal,[3]; [20],0.0027 ± 0.00027
same,peptide microarray binding signal,[3]; [21],0.002511 ± 2.2e-05
same,peptide microarray binding signal,[4]; [20],0.00143 ± 4.1e-05
same,peptide microarray binding signal,[4]; [21],0.002133 ± 2e-05
KRHRKVLRDNIQG [H4 16-28 K R H Rme2a Kme V L R D N I Q G],peptide microarray binding signal,"[1]; peptide modifications: H4R19me2a H4K20me1, binder concentration: 50 nM",0.00382 ± 5.3e-05
same,peptide microarray binding signal,"[1]; peptide modifications: H4R19me2a H4K20me1, binder concentration: 500 nM",0.008 ± 0.00032
same,peptide microarray binding signal,"[2]; peptide modifications: H4R19me2a H4K20me1, binder concentration: 10 nM",0.00782 ± 0.00021
same,peptide microarray binding signal,"[2]; peptide modifications: H4R19me2a H4K20me1, binder concentration: 100 nM",0.0127 ± 0.0032
same,peptide microarray binding signal,[3]; [22],0.0308 ± 0.032
same,peptide microarray binding signal,[3]; [23],0.00188 ± 8.8e-05
same,peptide microarray binding signal,[4]; [22],0.000966 ± 4.1e-05
same,peptide microarray binding signal,[4]; [23],0.0015 ± 4.4e-05
